# Assay results: article PMC7862700, “An all-to-all approach to the identification of sequence-specific readers for epigenetic DNA modifications on cytosine”
# Tests used:
# Assay in all cases: DAPPL (digital affinity profiling via proximity ligation, sequencing); 10 mM Tris-HCl pH 7.5, 50 mM NaCl, 1 mM DTT, 4% glycerol, room temperature, 30 min; GST-TFs on glutathione beads, 16-mer random dsDNA library, 0.1% formaldehyde crosslink after washing; high values mean tight binding
# FEV = biological target: T1, FEV (Homo sapiens, UniProt Q99581 1-238); details: protein: recombinant; tags: N-terminal GST; dsDNA, one strand shown
# T1 sequence: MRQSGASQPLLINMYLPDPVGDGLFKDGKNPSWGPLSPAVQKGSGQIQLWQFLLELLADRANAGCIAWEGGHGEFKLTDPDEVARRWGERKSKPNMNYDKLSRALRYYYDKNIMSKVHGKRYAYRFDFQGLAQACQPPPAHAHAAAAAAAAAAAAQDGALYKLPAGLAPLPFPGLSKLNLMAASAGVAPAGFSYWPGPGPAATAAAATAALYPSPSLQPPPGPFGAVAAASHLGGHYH
# Method in brief: (§1)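 The binding signal reported is, for every hexamer, its read frequency for a factor over its read frequency for the tag-only sample. Reads came from pools of yeast-expressed, GST-fused human transcription factors on glutathione beads, barcoded with DNA and mixed with that sample, which were incubated with 200 nmole of a random double-stranded 16-mer DNA library in Tris/NaCl/DTT/glycerol buffer at room temperature for 30 min. After washing, the pools were crosslinked with 0.1% formaldehyde, proximity-ligated with BsaI/T4 ligase for 1 h at 37 °C, PCR-amplified and sequenced on an Illumina NextSeq500.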
# ETV5 = ETV5 (Homo sapiens, UniProt P41161 1-510); details: protein: recombinant; tags: N-terminal GST; dsDNA, one strand shown
# ETV5, sequence (P41161 whole entry): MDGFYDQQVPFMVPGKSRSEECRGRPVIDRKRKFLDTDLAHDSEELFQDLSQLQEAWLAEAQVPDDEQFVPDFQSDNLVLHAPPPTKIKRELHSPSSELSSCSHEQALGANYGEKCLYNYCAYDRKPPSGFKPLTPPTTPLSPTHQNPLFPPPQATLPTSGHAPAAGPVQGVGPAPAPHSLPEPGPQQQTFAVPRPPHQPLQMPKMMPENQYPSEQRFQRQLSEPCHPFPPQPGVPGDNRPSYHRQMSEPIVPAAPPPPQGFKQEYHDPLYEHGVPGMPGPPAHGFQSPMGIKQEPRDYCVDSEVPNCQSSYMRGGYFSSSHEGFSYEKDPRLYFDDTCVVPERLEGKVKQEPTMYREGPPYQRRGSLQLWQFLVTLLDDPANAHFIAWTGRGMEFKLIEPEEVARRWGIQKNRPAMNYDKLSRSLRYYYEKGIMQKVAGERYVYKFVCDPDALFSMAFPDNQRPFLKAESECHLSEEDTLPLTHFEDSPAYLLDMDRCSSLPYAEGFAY
# Method in brief: as §1
# HSF1 = HSF1 (Homo sapiens, UniProt Q00613 1-529); details: protein: recombinant; tags: N-terminal GST; chain copies: 3; dsDNA, one strand shown
# HSF1, sequence (Q00613 whole entry): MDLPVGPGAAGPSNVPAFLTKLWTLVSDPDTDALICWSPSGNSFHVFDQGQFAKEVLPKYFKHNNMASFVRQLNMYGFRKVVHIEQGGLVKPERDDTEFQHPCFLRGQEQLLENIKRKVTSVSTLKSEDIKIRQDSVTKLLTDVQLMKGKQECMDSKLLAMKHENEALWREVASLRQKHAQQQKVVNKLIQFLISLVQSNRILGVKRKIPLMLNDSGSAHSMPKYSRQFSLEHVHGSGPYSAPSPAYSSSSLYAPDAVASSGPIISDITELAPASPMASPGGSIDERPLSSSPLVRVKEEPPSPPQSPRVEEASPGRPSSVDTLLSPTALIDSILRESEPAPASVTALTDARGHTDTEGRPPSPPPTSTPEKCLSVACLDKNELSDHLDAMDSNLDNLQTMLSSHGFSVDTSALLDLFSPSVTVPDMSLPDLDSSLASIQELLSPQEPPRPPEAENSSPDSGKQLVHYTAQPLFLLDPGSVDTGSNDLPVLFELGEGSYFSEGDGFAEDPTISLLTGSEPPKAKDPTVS
# Method in brief: as §1
# SPIC = biological target: T2, SPIC (Homo sapiens, UniProt Q8N5J4 1-248); details: protein: recombinant; tags: N-terminal GST; dsDNA, one strand shown
# T2 sequence: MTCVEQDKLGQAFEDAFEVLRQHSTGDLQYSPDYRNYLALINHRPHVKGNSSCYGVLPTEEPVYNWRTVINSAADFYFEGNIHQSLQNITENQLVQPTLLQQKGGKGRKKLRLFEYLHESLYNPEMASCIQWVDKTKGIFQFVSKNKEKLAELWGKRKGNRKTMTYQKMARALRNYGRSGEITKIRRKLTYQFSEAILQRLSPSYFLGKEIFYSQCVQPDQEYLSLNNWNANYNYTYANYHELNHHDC
# Method in brief: as §1
# ELF4 = ELF4 (Homo sapiens, UniProt Q99607 1-663); details: protein: recombinant; tags: N-terminal GST; dsDNA, one strand shown
# ELF4, sequence (Q99607 whole entry): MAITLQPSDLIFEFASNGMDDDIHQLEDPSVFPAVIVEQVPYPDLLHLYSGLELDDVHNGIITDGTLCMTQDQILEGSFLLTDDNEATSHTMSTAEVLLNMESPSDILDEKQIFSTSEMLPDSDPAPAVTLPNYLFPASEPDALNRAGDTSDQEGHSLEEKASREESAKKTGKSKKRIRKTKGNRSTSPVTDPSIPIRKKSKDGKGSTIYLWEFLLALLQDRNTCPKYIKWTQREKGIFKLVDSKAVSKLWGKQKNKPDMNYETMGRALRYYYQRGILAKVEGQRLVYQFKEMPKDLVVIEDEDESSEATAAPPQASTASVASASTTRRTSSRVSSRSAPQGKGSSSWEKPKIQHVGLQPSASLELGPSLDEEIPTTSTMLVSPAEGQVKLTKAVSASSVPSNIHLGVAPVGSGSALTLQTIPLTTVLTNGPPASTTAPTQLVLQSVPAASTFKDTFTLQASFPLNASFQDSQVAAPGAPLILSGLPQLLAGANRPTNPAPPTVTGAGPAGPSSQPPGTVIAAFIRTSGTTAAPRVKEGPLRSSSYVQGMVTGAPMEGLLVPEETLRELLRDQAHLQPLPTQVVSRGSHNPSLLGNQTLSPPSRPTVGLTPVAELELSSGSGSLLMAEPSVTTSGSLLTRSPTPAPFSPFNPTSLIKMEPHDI
# Method in brief: as §1
# ELK4 = biological target: T3, ELK4 (Homo sapiens, UniProt P28324-2 1-405); details: protein: recombinant; tags: N-terminal GST; dsDNA, one strand shown
# T3 sequence: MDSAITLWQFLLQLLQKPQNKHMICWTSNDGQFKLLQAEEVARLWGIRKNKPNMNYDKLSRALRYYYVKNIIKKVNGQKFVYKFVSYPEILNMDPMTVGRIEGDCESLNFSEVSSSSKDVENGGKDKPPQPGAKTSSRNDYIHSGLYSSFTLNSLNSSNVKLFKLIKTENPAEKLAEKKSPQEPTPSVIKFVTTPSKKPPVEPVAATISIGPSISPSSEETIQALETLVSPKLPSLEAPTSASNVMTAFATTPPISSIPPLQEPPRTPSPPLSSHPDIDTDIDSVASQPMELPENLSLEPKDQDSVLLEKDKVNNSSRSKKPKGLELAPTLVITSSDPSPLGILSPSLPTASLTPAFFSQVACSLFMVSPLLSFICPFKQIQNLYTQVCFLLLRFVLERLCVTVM
# Method in brief: as §1
# ETV2 = biological target: T4, ETV2 (Homo sapiens, UniProt O00321 1-342); details: protein: recombinant; tags: N-terminal GST; dsDNA, one strand shown
# T4 sequence: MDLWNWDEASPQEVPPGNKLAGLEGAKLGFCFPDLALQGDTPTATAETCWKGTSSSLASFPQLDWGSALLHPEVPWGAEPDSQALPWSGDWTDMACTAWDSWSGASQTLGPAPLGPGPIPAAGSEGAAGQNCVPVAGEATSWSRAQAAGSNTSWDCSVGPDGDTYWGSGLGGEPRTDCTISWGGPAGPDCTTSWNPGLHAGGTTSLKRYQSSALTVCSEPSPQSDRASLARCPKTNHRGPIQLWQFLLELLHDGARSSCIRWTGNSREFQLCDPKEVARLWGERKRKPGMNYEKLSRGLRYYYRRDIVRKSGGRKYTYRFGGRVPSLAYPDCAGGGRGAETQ
# Method in brief: as §1
# CRX = CRX (Homo sapiens, UniProt O43186 1-299); details: protein: recombinant; tags: N-terminal GST; dsDNA, one strand shown
# CRX, sequence (O43186 whole entry): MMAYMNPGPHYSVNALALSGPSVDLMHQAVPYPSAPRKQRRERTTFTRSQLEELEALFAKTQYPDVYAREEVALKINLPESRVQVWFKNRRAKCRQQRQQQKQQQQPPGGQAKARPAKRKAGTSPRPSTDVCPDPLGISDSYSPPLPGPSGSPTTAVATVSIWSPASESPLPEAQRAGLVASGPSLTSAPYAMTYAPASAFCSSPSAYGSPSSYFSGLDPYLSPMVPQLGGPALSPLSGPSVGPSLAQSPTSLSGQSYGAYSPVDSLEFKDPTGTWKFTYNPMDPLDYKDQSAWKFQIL
# Method in brief: as §1
# ETV1 = ETV1 (Homo sapiens, UniProt P50549 1-477); details: protein: recombinant; tags: N-terminal GST; dsDNA, one strand shown
# ETV1, sequence (P50549 whole entry): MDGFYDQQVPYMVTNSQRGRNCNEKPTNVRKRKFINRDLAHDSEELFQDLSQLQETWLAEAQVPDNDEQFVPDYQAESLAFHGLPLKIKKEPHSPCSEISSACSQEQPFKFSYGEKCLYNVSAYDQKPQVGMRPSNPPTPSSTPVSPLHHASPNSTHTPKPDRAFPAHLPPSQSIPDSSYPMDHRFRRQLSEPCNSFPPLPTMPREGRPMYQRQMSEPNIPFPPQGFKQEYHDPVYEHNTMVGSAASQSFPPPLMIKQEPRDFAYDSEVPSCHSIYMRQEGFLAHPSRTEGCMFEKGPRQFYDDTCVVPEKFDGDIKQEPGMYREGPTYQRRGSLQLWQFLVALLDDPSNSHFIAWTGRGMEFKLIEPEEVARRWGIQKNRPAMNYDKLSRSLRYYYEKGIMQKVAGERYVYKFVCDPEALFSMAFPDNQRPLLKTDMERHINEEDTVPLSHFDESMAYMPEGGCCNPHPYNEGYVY
# Method in brief: as §1
# ERF = biological target: T5, ERF (Homo sapiens, UniProt P50548 1-548); details: protein: recombinant; tags: N-terminal GST; dsDNA, one strand shown
# T5 sequence: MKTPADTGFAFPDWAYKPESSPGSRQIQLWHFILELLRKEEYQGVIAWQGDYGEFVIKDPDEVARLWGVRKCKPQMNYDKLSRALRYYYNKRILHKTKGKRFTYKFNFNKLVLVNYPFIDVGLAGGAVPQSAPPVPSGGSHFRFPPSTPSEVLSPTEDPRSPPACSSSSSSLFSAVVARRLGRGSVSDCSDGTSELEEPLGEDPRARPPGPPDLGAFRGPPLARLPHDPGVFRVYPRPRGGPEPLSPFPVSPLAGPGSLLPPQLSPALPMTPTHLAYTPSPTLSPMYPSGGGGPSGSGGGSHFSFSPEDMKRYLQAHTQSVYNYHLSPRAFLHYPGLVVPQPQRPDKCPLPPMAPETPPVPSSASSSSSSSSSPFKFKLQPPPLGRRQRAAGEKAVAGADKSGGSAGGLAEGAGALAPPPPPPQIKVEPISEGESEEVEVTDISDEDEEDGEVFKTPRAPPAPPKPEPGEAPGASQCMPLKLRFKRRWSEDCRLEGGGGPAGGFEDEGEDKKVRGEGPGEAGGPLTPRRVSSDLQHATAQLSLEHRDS
# Method in brief: as §1
# ETV3L = biological target: T6, ETV3L (Homo sapiens, UniProt Q6ZN32 1-361); details: protein: recombinant; tags: N-terminal GST; dsDNA, one strand shown
# T6 sequence: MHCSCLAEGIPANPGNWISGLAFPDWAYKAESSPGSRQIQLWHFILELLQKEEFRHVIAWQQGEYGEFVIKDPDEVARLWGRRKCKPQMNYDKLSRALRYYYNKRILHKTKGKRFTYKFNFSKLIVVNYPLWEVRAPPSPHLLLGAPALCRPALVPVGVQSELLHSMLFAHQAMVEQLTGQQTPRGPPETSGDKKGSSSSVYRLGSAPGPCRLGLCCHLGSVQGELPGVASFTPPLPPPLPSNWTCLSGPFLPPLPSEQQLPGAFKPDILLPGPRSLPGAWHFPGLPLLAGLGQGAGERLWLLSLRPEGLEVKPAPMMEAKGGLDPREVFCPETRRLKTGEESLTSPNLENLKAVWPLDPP
# Method in brief: as §1
# ETS2 = biological target: T7, ETS2 (Homo sapiens, UniProt P15036 1-469); details: protein: recombinant; tags: N-terminal GST; dsDNA, one strand shown
# T7 sequence: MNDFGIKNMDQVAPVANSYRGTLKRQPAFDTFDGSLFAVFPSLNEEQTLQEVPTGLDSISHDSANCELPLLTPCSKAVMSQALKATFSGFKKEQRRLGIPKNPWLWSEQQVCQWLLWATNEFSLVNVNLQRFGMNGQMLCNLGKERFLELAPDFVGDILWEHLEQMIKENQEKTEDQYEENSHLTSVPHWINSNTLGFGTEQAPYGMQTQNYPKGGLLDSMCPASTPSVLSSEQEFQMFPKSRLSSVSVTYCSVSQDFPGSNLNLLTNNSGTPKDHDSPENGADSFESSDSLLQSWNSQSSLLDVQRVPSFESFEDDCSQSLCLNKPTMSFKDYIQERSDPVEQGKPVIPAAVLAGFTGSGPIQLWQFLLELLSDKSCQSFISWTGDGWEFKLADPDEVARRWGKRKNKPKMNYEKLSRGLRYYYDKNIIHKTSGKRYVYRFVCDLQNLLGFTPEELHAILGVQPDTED
# Method in brief: as §1
# SPDEF = biological target: T8, SPDEF (Homo sapiens, UniProt O95238 1-335); details: protein: recombinant; tags: N-terminal GST; dsDNA, one strand shown
# T8 sequence: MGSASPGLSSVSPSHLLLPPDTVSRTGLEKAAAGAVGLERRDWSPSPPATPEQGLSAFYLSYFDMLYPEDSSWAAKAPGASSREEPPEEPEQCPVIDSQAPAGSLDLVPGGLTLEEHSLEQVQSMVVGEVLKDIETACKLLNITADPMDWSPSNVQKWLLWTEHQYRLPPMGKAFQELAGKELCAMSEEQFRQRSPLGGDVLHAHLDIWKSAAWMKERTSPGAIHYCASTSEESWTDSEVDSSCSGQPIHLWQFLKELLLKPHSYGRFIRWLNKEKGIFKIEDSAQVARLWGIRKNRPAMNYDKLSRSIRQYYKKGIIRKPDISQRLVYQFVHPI
# Method in brief: as §1
# ETV7 = biological target: T9, ETV7 (Homo sapiens, UniProt Q9Y603 1-341); details: protein: recombinant; tags: N-terminal GST; dsDNA, one strand shown
# T9 sequence: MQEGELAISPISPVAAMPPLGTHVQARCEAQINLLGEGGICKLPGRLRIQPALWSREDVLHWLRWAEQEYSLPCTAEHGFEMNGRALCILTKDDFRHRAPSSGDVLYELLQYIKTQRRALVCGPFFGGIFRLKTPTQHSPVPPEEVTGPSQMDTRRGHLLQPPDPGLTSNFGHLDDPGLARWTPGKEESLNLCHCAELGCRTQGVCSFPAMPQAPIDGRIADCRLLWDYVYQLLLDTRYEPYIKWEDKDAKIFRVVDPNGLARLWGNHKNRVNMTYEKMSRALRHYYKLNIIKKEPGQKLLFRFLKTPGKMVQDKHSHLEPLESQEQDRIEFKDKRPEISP
# Method in brief: as §1
# ELF5 = biological target: T10, ELF5 (Homo sapiens, UniProt Q9UKW6-2 1-255); details: protein: recombinant; tags: N-terminal GST; dsDNA, one strand shown
# T10 sequence: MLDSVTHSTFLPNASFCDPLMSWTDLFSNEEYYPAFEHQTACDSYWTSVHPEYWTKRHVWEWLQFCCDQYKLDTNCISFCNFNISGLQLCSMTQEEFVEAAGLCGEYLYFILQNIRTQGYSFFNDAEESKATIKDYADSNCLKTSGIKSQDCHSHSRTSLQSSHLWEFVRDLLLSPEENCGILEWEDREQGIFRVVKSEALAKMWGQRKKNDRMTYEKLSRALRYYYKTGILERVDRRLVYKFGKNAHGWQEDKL
# Method in brief: as §1
# ETV3 = biological target: T11, ETV3 (Homo sapiens, UniProt P41162-2 1-143); details: protein: recombinant; tags: N-terminal GST; dsDNA, one strand shown
# T11 sequence: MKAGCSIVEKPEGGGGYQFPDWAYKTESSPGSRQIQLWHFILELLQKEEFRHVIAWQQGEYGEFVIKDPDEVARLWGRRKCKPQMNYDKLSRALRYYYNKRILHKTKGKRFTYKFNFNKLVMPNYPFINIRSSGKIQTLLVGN
# Method in brief: as §1
# ETV6 = ETV6 (Homo sapiens, UniProt P41212 1-452); details: protein: recombinant; tags: N-terminal GST; dsDNA, one strand shown
# ETV6, sequence (P41212 whole entry): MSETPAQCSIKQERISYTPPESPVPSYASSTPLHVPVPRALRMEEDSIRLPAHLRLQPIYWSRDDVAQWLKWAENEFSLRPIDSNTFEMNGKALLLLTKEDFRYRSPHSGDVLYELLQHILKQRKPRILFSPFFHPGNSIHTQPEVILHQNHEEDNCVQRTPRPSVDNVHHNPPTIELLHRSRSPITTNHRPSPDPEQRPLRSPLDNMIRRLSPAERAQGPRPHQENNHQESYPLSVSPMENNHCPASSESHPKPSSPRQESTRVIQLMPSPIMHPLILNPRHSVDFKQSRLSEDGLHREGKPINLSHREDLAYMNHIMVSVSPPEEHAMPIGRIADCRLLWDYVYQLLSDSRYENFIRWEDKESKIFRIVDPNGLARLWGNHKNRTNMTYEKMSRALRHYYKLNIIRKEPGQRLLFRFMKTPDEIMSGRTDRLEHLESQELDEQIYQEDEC
# Method in brief: as §1
sequence,measurement,setting,value
GATTTG,binding signal,FEV,"1.11 fold enrichment (6-mer frequency, TF over GST control)"
same,binding signal,ETV5,"1.25 fold enrichment (6-mer frequency, TF over GST control)"
same,binding signal,HSF1,"1.39 fold enrichment (6-mer frequency, TF over GST control)"
same,binding signal,SPIC,"1.17 fold enrichment (6-mer frequency, TF over GST control)"
same,binding signal,ELF4,"1.13 fold enrichment (6-mer frequency, TF over GST control)"
same,binding signal,ELK4,"1.19 fold enrichment (6-mer frequency, TF over GST control)"
same,binding signal,ETV2,"1.19 fold enrichment (6-mer frequency, TF over GST control)"
same,binding signal,CRX,"1.78 fold enrichment (6-mer frequency, TF over GST control)"
same,binding signal,ETV1,"1.14 fold enrichment (6-mer frequency, TF over GST control)"
same,binding signal,ERF,"1.12 fold enrichment (6-mer frequency, TF over GST control)"
same,binding signal,ETV3L,"1.18 fold enrichment (6-mer frequency, TF over GST control)"
same,binding signal,ETS2,"1.14 fold enrichment (6-mer frequency, TF over GST control)"
same,binding signal,SPDEF,"1.19 fold enrichment (6-mer frequency, TF over GST control)"
same,binding signal,ETV7,"1.15 fold enrichment (6-mer frequency, TF over GST control)"
same,binding signal,ELF5,"1.05 fold enrichment (6-mer frequency, TF over GST control)"
same,binding signal,ETV3,"1.1 fold enrichment (6-mer frequency, TF over GST control)"
same,binding signal,ETV6,"1.09 fold enrichment (6-mer frequency, TF over GST control)"
